Among the data in PubChem BioAssay (NCI) are growth values, retold here.

What all share (experiment): NCI-60 one-dose screen, 48 h (100 = growth as untreated, 0 = no growth, -100 = all killed)
In one test the test system is HCT-15 colon. To be noted: 10 µM unless noted.
Another test concerns HT29 colon. To be noted: 10 µM unless noted.
For another test, the system named is SNB-75 CNS. Conditions: 10 µM unless noted.
In another test the test system is SNB-19 CNS. To be noted: 10 µM unless noted.
The subject of the next test is U251 CNS. Conditions: 10 µM unless noted.
A further test relates to PC-3 prostate. Conditions: 10 µM unless noted.
For another test, the system named is SK-MEL-5 melanoma. To be noted: 10 µM unless noted.
Another test deals with UACC-62 melanoma. To be noted: 10 µM unless noted.
A further test deals with LOX IMVI melanoma. To be noted: 10 µM unless noted.
In another test the test system is SK-MEL-28 melanoma. To be noted: 10 µM unless noted.
Another test has as its system SK-MEL-2 melanoma. Conditions: 10 µM.
A further test deals with EKVX NSCLC. Conditions: 10 µM unless noted.
For the next test, the system named is SN12C renal. To be noted: 10 µM unless noted.
In another test the test system is UO-31 renal. To be noted: 10 µM unless noted.
In another test the test system is TK-10 renal. Conditions: 10 µM unless noted.
In the next test the test system is ACHN renal. To be noted: 10 µM unless noted.
A further test concerns CAKI-1 renal. Conditions: 10 µM unless noted.
A further test has as its system A498 renal. Conditions: 10 µM unless noted.
The next test has as its system CCRF-CEM leukemia. To be noted: 10 µM unless noted.
The subject of another test is MOLT-4 leukemia. To be noted: 10 µM unless noted.

Each structure is given as a SMILES string. Compounds without any hit were thinned out: in the full panel of roughly 83,000, 20% have a hit.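 Interpretation: 100, growth as untreated; towards 0, rising growth inhibition; 0, no net growth; 0 to -100, cell death. Compounds scoring below 10 were considered active.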 Unmarked numbers belong to inactive results. Active and inactive are the calls of the source.

With `O=C(NO)c1ccc(Cn2c(=O)n(-c3ccccc3F)c(=O)c3ccccc32)cc1`, the growth in the test with HCT-15 colon is 20.6%; in the test with HT29 colon, 9.88% (active); in the test with SNB-75 CNS, -3.9% (active); in the test on SNB-19 CNS, 6.93% (active); with U251 CNS, -85.3% (active); in the test with PC-3 prostate it was -33.6% (active). Moreover, the growth in the test on SK-MEL-5 melanoma is -19.2% (active); in the test on UACC-62 melanoma, -46.2% (active); in the test with LOX IMVI melanoma, -86.4% (active); in the test with SK-MEL-28 melanoma, -21.5% (active); in the test with SK-MEL-2 melanoma, -3.95% (active); with EKVX NSCLC, 6.72% (active). For the same compound, the growth in the test on SN12C renal is 11.5%; in the test on UO-31 renal, 27.2%; in the test on TK-10 renal it was 6.07% (active); with ACHN renal, 22%; with CAKI-1 renal it was 25%; in the test with A498 renal, -34.7% (active). In addition, the growth in the test on CCRF-CEM leukemia was 2.07% (active); in the test with MOLT-4 leukemia, -8.31% (active).
`CC(N)C(Cc1ccccc1)c1ccc(Cl)cc1` (centres undefined): the growth with HCT-15 colon is 101%; with HT29 colon, 76.8%; with SNB-75 CNS it was 70.4%; with SNB-19 CNS, 92%; in the test on U251 CNS, 86.4%; in the test with PC-3 prostate it was 68%. In addition, the growth in the test on SK-MEL-5 melanoma is 93.3%; in the test with UACC-62 melanoma it was 93.2%; in the test on LOX IMVI melanoma, 90.1%; in the test with SK-MEL-28 melanoma it was 96.7%; with SK-MEL-2 melanoma, 96.7%; with EKVX NSCLC, 91.6%. The growth in the test on SN12C renal is 90.7%; with UO-31 renal, 65.4%; with TK-10 renal it was 89.5%; in the test on ACHN renal it was 97%; in the test with CAKI-1 renal, 79.1%; in the test with CCRF-CEM leukemia, 91.2%. In addition, the growth with MOLT-4 leukemia was 76.4%.
Regarding `O=C1CC(c2ccc(Cl)cc2)c2ncn(-c3cccc(Cl)c3)c2N1` (centres undefined), the growth in the test on HCT-15 colon was 27.7%; in the test on HT29 colon it was 28.8%; with SNB-75 CNS it was 36.2%; in the test on SNB-19 CNS, 50%; in the test with U251 CNS, 36.3%; in the test with PC-3 prostate, 67.7%. Further, the growth was 34.1% with SK-MEL-5 melanoma; 33.9% with UACC-62 melanoma; 47.5% in the test with LOX IMVI melanoma; 54.8% with SK-MEL-28 melanoma; 44.8% in the test on SK-MEL-2 melanoma; 73.5% in the test on EKVX NSCLC. Further, the growth in the test with SN12C renal is 56.1%; with UO-31 renal, 50.5%; in the test with TK-10 renal it was 95.8%; in the test on ACHN renal it was 52.6%; in the test on CAKI-1 renal, 75.3%; in the test on CCRF-CEM leukemia, 60.4%. Also, the growth with MOLT-4 leukemia was 44.4%.
With `CC(C)[C@@H](C)/C=C/[C@@H](C)[C@H]1CCC2=C3C=CC4=CC(=O)CC[C@]4(C)[C@H]3CC[C@@]21C`, the growth with HCT-15 colon is 99.7%; with HT29 colon, 74.3%; in the test on SNB-75 CNS, 96.7%; in the test with SNB-19 CNS it was 100%; in the test on U251 CNS, 88.7%; in the test with PC-3 prostate it was 62.8%. Moreover, the growth in the test on SK-MEL-5 melanoma was 89.5%; in the test on UACC-62 melanoma, 94.9%; in the test on LOX IMVI melanoma, 101%; with SK-MEL-28 melanoma it was 113%; in the test on SK-MEL-2 melanoma, 101%; in the test on EKVX NSCLC, 99.1%. The growth is 101% with SN12C renal; 92% in the test on UO-31 renal; 87.8% in the test on TK-10 renal; 109% in the test on ACHN renal; 93.9% in the test with CAKI-1 renal; 82.2% with CCRF-CEM leukemia. In addition, the growth with MOLT-4 leukemia was 85.5%.
Regarding `CCc1nc2cc(/C=C/C(=O)NO)ccc2c(=O)n1CCc1ccc(OC)cc1`, the growth with HCT-15 colon was 25.2%; in the test on HT29 colon it was 6.61% (active); in the test with SNB-75 CNS, 24.1%; in the test on SNB-19 CNS, 35.9%; in the test with U251 CNS, 16.5%; in the test on PC-3 prostate, 22.9%. The growth is 0.923% (active) in the test on SK-MEL-5 melanoma; -5.16% (active) in the test with UACC-62 melanoma; -21.8% (active) in the test on LOX IMVI melanoma; 30% with SK-MEL-28 melanoma; 47.4% in the test with SK-MEL-2 melanoma; 40.8% in the test on EKVX NSCLC. Besides, the growth in the test on SN12C renal was 24.9%; in the test on UO-31 renal, 20.6%; in the test with TK-10 renal, 2.16% (active); in the test on ACHN renal, 9.54% (active); in the test with CAKI-1 renal, 13.4%; in the test on A498 renal, -4.17% (active). Further, the figures for the growth with CCRF-CEM leukemia and in the test on MOLT-4 leukemia were 10.2% and 5.41% (active), respectively.
Take `C=C1[C@@H](O)C[C@H]2C(C)(C)C[C@H](Cl)C[C@]2(C)[C@H]1C[C@H](O)[C@H]1CC(=O)NC1=O`: the growth in the test with HCT-15 colon was -13.7% (active); with HT29 colon, -23.6% (active); in the test with SNB-75 CNS, -37.2% (active); with SNB-19 CNS it was -20.7% (active); in the test with U251 CNS it was -16.8% (active); in the test on PC-3 prostate it was -19% (active). Moreover, the growth with SK-MEL-5 melanoma is -70.1% (active); in the test on UACC-62 melanoma it was -72.4% (active); with LOX IMVI melanoma it was -71.9% (active); with SK-MEL-28 melanoma it was -26.1% (active); with SK-MEL-2 melanoma it was -70.4% (active); in the test on EKVX NSCLC, -25.1% (active). For the same compound, the growth in the test on SN12C renal is -28.9% (active); in the test on UO-31 renal, -26.1% (active); in the test with TK-10 renal, -18.6% (active); in the test with ACHN renal, -26.2% (active); in the test on CAKI-1 renal it was 1.87% (active); in the test with A498 renal, -76% (active). Moreover, the results for the growth with CCRF-CEM leukemia and in the test with MOLT-4 leukemia were 0.532% (active) and -11.2% (active), respectively.
With `CCOC(=O)Sc1ncnc2nc[nH]c12`, the growth in the test with HCT-15 colon is 82.5%; with HT29 colon it was 59.6%; in the test with SNB-75 CNS, 62%; with SNB-19 CNS, 91.1%; in the test with U251 CNS, 91.7%; in the test with PC-3 prostate, 88%. For the same compound, the growth in the test with SK-MEL-5 melanoma is 74.1%; in the test on UACC-62 melanoma, 16%; in the test with LOX IMVI melanoma, 7.98% (active); in the test with SK-MEL-28 melanoma it was 100%; with SK-MEL-2 melanoma, 27.9%; in the test with EKVX NSCLC, 97.9%. Besides, the growth in the test with SN12C renal was 82.4%; in the test with UO-31 renal, 41%; with TK-10 renal it was 23.2%; in the test on ACHN renal, 70%; in the test with A498 renal, 84%; in the test on CCRF-CEM leukemia, 13.5%.
For the compound `O=c1[nH]c(N2CCOCC2)nc2scc(-c3ccccc3)c12`, the growth with HCT-15 colon is 99%; in the test on HT29 colon, 86.8%; in the test with SNB-75 CNS, 84.3%; with SNB-19 CNS, 106%; in the test with U251 CNS, 69.5%; in the test on PC-3 prostate it was 94.6%. The growth is 98.7% in the test with SK-MEL-5 melanoma; 99.2% with UACC-62 melanoma; 100% with LOX IMVI melanoma; 110% with SK-MEL-28 melanoma; 81.8% with SK-MEL-2 melanoma; 53.3% in the test with EKVX NSCLC. The growth in the test with SN12C renal is 107%; in the test on UO-31 renal it was 83.1%; with TK-10 renal it was 86.6%; in the test with ACHN renal, 99.3%; in the test with A498 renal it was 104%; in the test on CCRF-CEM leukemia, 101%. Further, the growth in the test with MOLT-4 leukemia was 90.5%.
